“And” between values parts separate entries of the source, which are not always exact repeats. Equal entries are not always repeated. Among all 140,000 compounds or so, about 1,200 (0.86%) were called active. No stated cut-off is given here; in the data, active means activity change below about -25%; inactive means the rest. The full list was thinned out, with actives kept by preference. Where a structure was tested more than once in an assay, its records may differ in their call.
The compounds below were run against Inositol hexakisphosphate kinase 1 (Homo sapiens) (UniProt Q92551) (assay: Primary qHTS assay for small molecule inhibitors of Inositol hexaphosphate kinase 1 (IP6K1)). Settings: ADP-Glo luminescence, 2 h, stronger effect = lower value.
Procedure, shortened: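 ADP-Glo luminescence measures ADP made by human IP6K1 during a 2 h RT reaction with ATP/IP6 (mix at 1.3 mM/130 uM); top library doses 57.5 and 19.1 uM final.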
Further: series mostly up to about 58 µM.
On the % scale 0 is the no-effect control and ±100 the full control effect.

Chain of Inositol hexakisphosphate kinase 1 (Homo sapiens) (Q92551 whole entry, looked up): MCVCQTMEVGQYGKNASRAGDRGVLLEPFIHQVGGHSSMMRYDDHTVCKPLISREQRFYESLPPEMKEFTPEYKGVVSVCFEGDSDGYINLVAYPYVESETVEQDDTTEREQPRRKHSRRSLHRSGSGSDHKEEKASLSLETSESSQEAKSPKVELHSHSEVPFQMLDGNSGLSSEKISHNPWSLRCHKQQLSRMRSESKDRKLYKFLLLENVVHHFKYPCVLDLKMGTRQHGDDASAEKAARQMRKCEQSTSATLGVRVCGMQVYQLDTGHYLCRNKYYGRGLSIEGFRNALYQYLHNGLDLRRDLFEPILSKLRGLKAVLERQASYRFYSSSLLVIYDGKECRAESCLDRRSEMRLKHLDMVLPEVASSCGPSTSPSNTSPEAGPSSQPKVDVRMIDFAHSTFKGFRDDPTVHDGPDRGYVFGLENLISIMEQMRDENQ

Activity change, inactive:
COc1ccc(CCC(=O)NCCc2csc(-c3ccc(Cl)cc3)n2)cc1 -1.97%
COc1cccc(CN2CCOC[C@H](Oc3ccccc3)C2)c1 7.17%
Cc1ccccc1C(=O)N1CCCC(C(=O)N2CCC(N3CCOC3=O)CC2)C1 (stereo not drawn) -1.11%
Cc1cc(C)cc(N2CCC(NS(=O)(=O)c3cn(C)c(C)n3)C2=O)c1 (stereo not drawn) -1.58%
O=C(c1cccc(OC2CN(Cc3nccs3)C2)c1)N1CCOCC1 -3.36%
CN1CC(=O)N(C2CCC2)Cc2c(NCC(C)(C)C)ncnc21 15.1%
Cn1cc(C(=O)N2CCC(C(=O)N3CCCCCCNC(=O)CC3)CC2)cn1 -7.37%
COC(=O)NC1CCN(Cc2ccc(-c3cc(F)ccc3OC)cc2)C1 (stereo not drawn) 6.69%
Cc1ccc(C2(O)CCN(c3nccc(CCC(F)(F)F)n3)CC2)nc1 -3.3%
CCc1ccc(N2C(=O)CN(S(=O)(=O)CC)CC2(C)C(=O)NC2CCCCC2)cc1 (stereo not drawn) -13.3%
CN(c1ccccc1)c1cc(=O)c2ccnc(-c3ccc(CO)cc3)c2o1 -7.57%
Cn1nc(C2CCCN(C(=O)NCc3ccccc3)C2)n(Cc2ccccc2)c1=O (stereo not drawn) -4.56%
Cc1ccccc1CC(=O)N1CCCC(n2cc(-c3nc(-c4ccccc4)no3)nn2)C1 (stereo not drawn) 9.4%
CC(C)NC(=O)N1CCN(c2ccc3nnc(C4CC4)n3n2)CC1 5.65%
Cc1cccc(-n2ncc(C(=O)N3CCc4ccccc4C3)c2C2CCN(C(=O)OC(C)(C)C)CC2)c1 32.7%
Cc1noc(-c2ccc(OC3CN(C(=O)c4ccco4)C3)cc2)n1 5.28%
COc1ccc(-c2onc(C)c2C)cc1S(=O)(=O)NCc1cccs1 41.7%
COc1ccc(Nc2ccnc(N3CCCC(C(=O)NCc4ccc(C(F)(F)F)cc4)C3)n2)cc1 (stereo not drawn) -7.37%
CC(C)CCNC(=O)c1cnc2c(c1)N(Cc1ccccc1)CCC2 3.22%
Cc1ccc(CN2C(=O)[C@@H]3C[C@@H](O)CN3C3(CN(Cc4ccc(C(F)(F)F)cc4)C3)C2=O)o1 -6.91%
O=C(c1nc(-c2cccnc2)c2cnccn12)N1CCN(c2ncccn2)CC1 8.68%
O=C(NCc1ccco1)C1c2ccccc2C(=O)N(C2CCCC2)C12CCCCC2 (stereo not drawn) -8.07%
COc1ccccc1C(=O)N1CCCC2(C1)Nc1cccnc1NC2=NCc1ccccc1 (stereo not drawn) 6.92%
CC(=O)Nc1cccc(C(=O)N2CCCN(c3cc(-c4ccc(Br)cc4)[nH]n3)CC2)c1 -10.1%
CN(CC1CCN(CCc2cccc(F)c2)CC1)C(=O)c1cn2cccnc2n1 28.9%
Cc1ccccc1C(=O)N1CCCC(C(=O)N2CCC(c3ccccc3)CC2)C1 (stereo not drawn) -2.33%
O=C(NCc1ccccc1)c1ccc2nc(-c3ccnc(Cl)c3)oc2c1 -0.193%
COc1cc(C(=O)NCCS(=O)(=O)N2CCN(c3ccccc3)CC2)cc(OC)c1OC 23.9%
CC(=O)Nc1ccc(S(=O)(=O)N[C@H]2CO[C@H]3[C@@H]2OC[C@@H]3n2nnnc2-c2ccc(N(C)C)cc2)cc1 2.63%
O=C(Nc1ccc(C(=O)O)c(O)c1)c1ccccc1 7.03%
COc1ccc2[nH]c3c(c2c1)CCNC31CCN(C(=O)c2ccccc2)CC1 15.7%
CCOC(=O)c1ccc(NC(=O)CSc2nc3c([nH]c4ccccc43)c(=O)n2C)cc1 32.9%
O=C(NC1CCCCCC1)C1CCCN(Cc2cccc(-c3cccs3)c2)C1 (stereo not drawn) 8.71%
COc1ccc(-c2ccc3ncc(Nc4ccc(C(F)(F)F)cc4)n3n2)cn1 -13.9%
O=c1cc(N2CCOCC2)oc2c(NCc3ccncc3)nccc12 -7.16%
COC(=O)c1ccc(NC(=O)CCc2c(C)nc3c(c(C)nn3-c3ccc(C)cc3)c2C)cc1 33%
O=C(C1CC1)N1CCC(N2CC(OCC3CC3)C23CCOCC3)CC1 (stereo not drawn) -1.99%
COc1ccc(CNC(=O)[C@@H](C)C2CC[C@@]3(C)CC[C@H](NC(=O)c4ccc(C#N)cc4)[C@@H](C)[C@@H]3[C@H]2O)cc1 (stereo partly drawn) -11.9%
CC(O)CNC(=O)c1ccc(-c2ncc3cnc(C4=CCOCC4)cn23)cc1 (stereo not drawn) -10.8%
CCOc1ccccc1C(=O)N1CCC(Oc2ncccc2C(=O)N(C)C)C1 (stereo not drawn) 17.8%
CCc1cccc(NC(=O)c2cnc(N3CCOCC3)c3ccccc23)c1 -10.5%
CCCC(C)N1CC2(CCN(C(=O)c3csc(C(C)C)n3)CC2)OC1=O (stereo not drawn) 4.73%
Cc1cccc(C(=O)NCCC2CCN(C(=O)Nc3ccc(F)cc3F)CC2)c1 -7.16%
O=C(NCc1ccc(F)cc1)C1CCN(c2nccc(Nc3ccccc3F)n2)CC1 18.1%
O=C(NCC1CN(C(=O)c2cnccn2)CC12CCOCC2)N1CCCC1 (stereo not drawn) 5.72%
COc1ccccc1-c1ccc(CN2CCC(NC(=O)c3ccc(Cl)nc3)C2)cc1 (stereo not drawn) 8.29%
CC(C)OCCCNC(=O)c1cc(-c2ccc(C(F)(F)F)cc2)nc2c1cnn2C -2.02%
O=c1c2nc(-c3ccccc3)ccc2ncn1Cc1ccccc1 5.89%
COc1ccc(C(=O)N2CCCC2C(=O)N2CCCC2c2nc3ccncc3[nH]2)cc1 (stereo not drawn) 15.6%
COc1ccc(-c2ccc3ncn(Cc4ccccc4)c(=O)c3n2)cc1OC 7.2%
CCNC(=O)CCc1c(CC)nn(-c2ccc(F)cc2)c1Oc1ccccc1 1.63%
CCc1ccc(NC(=O)c2cc(S(=O)(=O)NC3CCCCCC3)ccc2F)cc1 -6.25%
CN1C[C@H](NS(C)(=O)=O)CCC[C@@H](C(=O)N(C)Cc2cccnc2)CC1=O 5.58%
COCCNC(=O)c1cc(-c2cccc(Cl)c2)on1 -0.0295%
COc1ccc(OC2CN(CC3CCCCC3)C2)cc1 -18%
O=C(NC1CCN(c2nccc(Nc3ccccc3Cl)n2)CC1)c1ccccn1 0.678%
c1cc(-c2nc3ccncc3[nH]2)ccn1 3.83% and 13.8%
COC(=O)c1ccc(CO[C@H]2CCC=C3C[C@@H](O)CC[C@@]32C)cc1 17.7%
Cc1oc(C(O)c2ccccc2)nc1C(=O)Nc1ccc2c(c1)CC(=O)N2 (stereo not drawn) 9.78%
N#CC1CCN(C(=O)c2ccc3nnc(Cc4ccco4)n3c2)CC1 2.16%
O=c1cc(-c2ccccn2)oc2c(-c3ccccc3F)nccc12 -14.4%
O=c1cc(-c2cccnc2)oc2c(-c3cccc(CO)c3)nccc12 -18.5%
O=C(CN1C(=O)c2cccnc2Oc2ccc(Cl)cc21)NCCc1ccccc1 -2.8%
Cc1ccccc1NC(=O)c1c(NC(=O)c2ccccc2F)sc2c1CCC(C)C2 (stereo not drawn) -11.5%
Cc1nn(-c2ccccc2)c2c1C(C)N(C1CCN(C(=O)C(C)C)CC1)C2=O (stereo not drawn) 2.6%
CCOC(=O)c1ccc(NC(=O)c2nc(SCc3ccc(F)cc3)ncc2Cl)cc1 -10%
CC(C)(Oc1nn(Cc2cccc(Cl)c2)c2ccccc12)C(=O)Nc1cccnc1 -0.544%
COc1ccc(Cn2c(=O)c(C(=O)N3CCN([S+](=O)([O-])c4c(C)noc4C)CC3)nc3cccnc32)cc1 10.5%
CC1=C[C@@H](CNC(C)C)[C@H](C(C)C)C[C@H]1Cc1nnc(-c2ccc(N(C)C)cc2)o1 -0.243%

Activity change, -18.1% (inactive) and -33.5% (active):
COc1ccc(-c2nc3ccncc3[nH]2)cc1

Activity change, active:
CCc1ccccc1N1CC(c2nc3ccccc3n2CCCCOc2ccccc2)CC1=O (stereo not drawn) -28.8%
O=c1ncn(Cc2ccccc2)c2ccc(-c3ccoc3)nc12 -29%
CCOC(=O)c1ccc(NC(=O)c2c(NCc3cccs3)sc3c2CCCC3)cc1 -31.3%
CCc1ccccc1N1C(=O)CN(S(=O)(=O)CC)CC1(C)C(=O)NC1CCCCC1 (stereo not drawn) -30.6%
CCOC(=O)c1ccc(CSc2nnc3cc(C)c4ccccc4n23)cc1 -36.2%
Cc1ccc2c(c1)N(CC(=O)NCCCN1CCCCC1)C(=O)c1cccnc1O2 -101%
C#C[C@]1(O)CC[C@H]2[C@@H]3CCC4=C/C(=N/O)CC[C@@H]4[C@H]3CC[C@@]21CC -79.6%
Cc1cccc(C(=O)N2CCC3(CC2)CC(c2ccccc2)CN(C)C3)n1 (stereo not drawn) -35.9%
CO[C@H]1C=CO[C@@]2(C)Oc3c(C)c(O)c4c(O)c(c(/C=N/N5CCN(C)CC5)c(O)c4c3C2=O)NC(=O)/C(C)=C\C=C[C@H](C)[C@H](O)[C@@H](C)[C@@H](O)[C@@H](C)[C@H](OC(C)=O)[C@@H]1C -33.1%
CCOc1ncccc1C(=O)N1CCN(Cc2ccccc2)CC(O)C1 (stereo not drawn) -34.4%
Cc1cccc(N2CCN(c3ccc(C(=O)O)cc3NC(=O)c3ccccc3F)CC2C)c1 (stereo not drawn) -32.2%
CCOc1cccc2c1N[C@@H](c1ccc(C(=O)O)cc1)[C@H]1CC=C[C@@H]21 -85.5%
Cc1ccc(-c2nnc3ccc(-c4ccoc4)nn23)nc1 -36.1%

— PubChem BioAssay AID1645851 (National Center for Advancing Translational Sciences (NCATS), 2021)
